The source of these data is PubChem BioAssay (NCATS).

Assay [1] addresses Lysosomal acid glucosylceramidase (Homo sapiens) (UniProt P04062). The assay can be described thus: Glucocerebrosidase-p2 (AID 348; in the data active = potency below about 10 µM; also: potency is read from the fitted curve at half-maximal effect). Particulars: purified GBA, blue fluorogenic substrate, 40 min. Put shortly: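 Compounds titrated from 0.6 nM upwards against 0.2 nM enzyme in pH 5.9 citric acid/KH2PO4, taurocholate, tween-20; blue fluorogenic substrate 80 uM, 40 min room temperature, stopped and read Ex 365/Em 440 for AC50.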

Assay [2] concerns the target Cytochrome P450 1A2 (Homo sapiens) (UniProt P05177). The assay can be described thus: p450-cyp1a2 (AID 410; calls by dose curve; also: potency is read from the fitted curve at half-maximal effect;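 as to activity change, negative = inhibition: -100% = full effect of reference inhibitor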). The procedure, abridged:
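20nM CYP1A2 with 100uM Luciferin-ME (at Km) in 100mM KPO4; compound preincubated 10 min, NADPH regeneration added, 60 min at room temperature. Luciferin quantified by luminescence after detection reagent; normalized to 57 uM furafylline.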

Assay [3] concerns the target Glucocorticoid receptor (Homo sapiens) (UniProt P04150). The experiment in a line: GR-GFP Redistribution (AID 450;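 active = compounds whose dose series gives a full or clear partial fitted curve of increased nuclear translocation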; also: potency is read from the fitted curve at half-maximal effect). Particulars: U2OS GR-GFP nuclear translocation, laser cytometry, 2 h.
For assay [4] the target is unchanged. The experiment in a line: GR-EFC Redistribution (AID 451; calls by dose curve; also: potency is read from the fitted curve at half-maximal effect). Conditions: CHO-K1 GR-EFC translocation, beta-gal luminescence, 2 h. The procedure, abridged: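 CHO-K1 cells stably expressing nuclear-localized β-gal enzyme acceptor and GR fused C-terminally to the enzyme donor fragment; ligand-driven nuclear translocation restores β-gal by complementation. Compounds titrated up to 46 uM final, 2 h at 37 °C; luminescence read.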

Assay [5] deals with Mitogen-activated protein kinase 10 (Mus musculus) (UniProt Q61831). The experiment in a line: JNK3 AlphaScreen Assay (AID 530; active = well fitted curve in either direction with a large enough effect, not every such curve was filed as active;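 also: kinase came from lysate of stimulated human HepG2 cells; signal reports phosphorylation of biotinylated GST-cJun 1-79 at Ser73 with 10 µM ATP; % is scaled to controls: 0 for no effect and ±100 for the full control effect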). Put shortly: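 Inhibitors reduce antibody binding to phosphorylated biotin-cJun, lowering AlphaScreen luminescence. Lysates from HepG2 cells pre-activated by IL-1beta plus TNF-alpha supplied JNK3; compounds were titrated.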
Assay [6] deals with Cytochrome P450 2C9 (Homo sapiens) (UniProt P11712). The assay can be described thus: qHTS Assay for Inhibitors and Substrates of Cytochrome P450 2C9 (AID 883). Also: % is scaled to controls: 0 for no effect and ±100 for the full control effect; nearly all actives have a fitted effect of over 60% in size. The procedure, abridged:
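Human CYP2C9 (10nM) hydroxylated Luciferin-H (100uM, at its KM) to luciferin in 25mM KPO4. Compound was preincubated 10 min at 37C, then NADPH regeneration started a 60 min reaction at 37C. Luminescence was read after detection reagent, normalized to 57uM sulphaphenazole.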

In assay [7] the target is Cytochrome P450 3A4 (Homo sapiens) (UniProt P08684). The experiment in a line: qHTS Assay for Inhibitors and Substrates of Cytochrome P450 3A4 (AID 884). Also: nearly all actives have a fitted effect of over 50% in size. Also: potency is read from the fitted curve at half-maximal effect. The procedure, abridged: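 20 nM human CYP3A4 with 25 uM Luciferin-PPXE (at KM) in 200 mM KPO4, preincubated 10 min with compound; NADPH regeneration started a 60 min RT reaction. Luciferin detected by luminescence, normalized to 57 uM ketoconazole as full inhibition.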
Chain of Cytochrome P450 3A4 (Homo sapiens) (P08684 whole entry, looked up): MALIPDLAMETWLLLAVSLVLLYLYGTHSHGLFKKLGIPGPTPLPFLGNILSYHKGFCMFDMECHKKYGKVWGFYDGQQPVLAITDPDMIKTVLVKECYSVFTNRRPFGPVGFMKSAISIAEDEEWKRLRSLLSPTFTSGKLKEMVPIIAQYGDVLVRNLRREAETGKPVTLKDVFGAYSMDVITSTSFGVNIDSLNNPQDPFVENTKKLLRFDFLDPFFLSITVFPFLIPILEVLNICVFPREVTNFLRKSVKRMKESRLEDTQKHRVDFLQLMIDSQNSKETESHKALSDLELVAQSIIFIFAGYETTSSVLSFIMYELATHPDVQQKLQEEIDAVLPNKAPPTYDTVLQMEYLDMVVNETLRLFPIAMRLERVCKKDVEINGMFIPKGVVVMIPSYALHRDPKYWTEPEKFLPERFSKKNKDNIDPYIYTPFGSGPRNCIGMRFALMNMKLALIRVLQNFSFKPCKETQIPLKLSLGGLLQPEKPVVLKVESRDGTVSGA

The nature of assay [8]: qHTS Assay for Identification of Small Molecule Agonists for Hypoxia Response Element Signaling Pathway (AID 914; active = well fitted activation curve with a large enough effect in the signal ratio, with a control signal flat, not every such curve was filed as active; the % refers to the signal ratio; also: potency is read from the fitted curve at half-maximal effect). Particulars: ME-180 HRE-bla reporter, beta-lactamase ratio, CoCl2, 17 h; activation: stronger effect = higher value. The procedure, abridged:
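In Opti-MEM containing 0.5% dialyzed FBS and 10 mM HEPES, ME-180 HRE-bla cells received a compound titration and EC50 CoCl2. They were incubated 17 hours, then CCF4-loaded 2.5 hours at room temperature before ratio reading.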

Assay [9] in a line: qHTS Assay for Lipid Storage Modulators (AID 1519; calls by dose curve). Particulars: Drosophila S3 cells, BODIPY lipid droplet/cell ratio, laser cytometry, cells loaded with oleic acid; for activity change, negative = inhibition: at 57.5 µM (top of the series). The procedure, abridged: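 Cells seeded at 5,000 per well were treated with compounds over a concentration series and loaded with oleic acid (400 uM, as added). Lipid droplet fluorescence (488 nm excitation, 500-530 nm channel) was read by laser-scanning cytometry and normalized to 20 uM Triacsin C.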

Assay [10] concerns the target Dual specificity protein kinase CLK4 (Homo sapiens) (UniProt Q9HAZ1). The experiment in a line: qHTS Assay for Inhibitors of CDC-like Kinase 4 (Kinase-Glo Assay) (AID 1770). Also: % is scaled to controls: 0 for no effect and ±100 for the full control effect; nearly all actives have a fitted effect of over 65% in size. Put shortly:
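Luminescent ATP-depletion read-out (Kinase-Glo) after 4.5 h room-temperature reaction of Clk4 (25 nM final) with RS peptide (100 uM) and ATP (1 uM), pH 7.5 Tris buffer with MgCl2 and DTT.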

Assay [11] has the same target. The assay can be described thus: qHTS Assay for Inhibitors of CDC-like Kinase 4 (ADP-Glo Assay) (AID 1771). Also: % is scaled to controls: 0 for no effect and ±100 for the full control effect; nearly all actives have a fitted effect of over 70% in size. The procedure, abridged: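 25 nM Clk4 with 100 uM RS repeat peptide and 1 uM ATP (final) in buffer with 2 mM MgCl2, 0.5 mM EGTA, 2.5 mM DTT, 0.01% Triton X-100; 1 h at room temperature; ADP-Glo luminescence for ADP formed.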
The target is the same in assay [12]. The experiment in a line: qHTS Assay for Inhibitors of CDC-like Kinase 4 (ADP-FP Assay) (AID 1795).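 Also: recombinant human CLK4 phosphorylating RS repeat peptide at 1 µM ATP; % is scaled to controls: 0 for no effect and ±100 for the full control effect; nearly all actives have a fitted effect of over 60% in size.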 Put shortly:
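Kinase activity was measured as ADP production using Transcreener orange tracer (4 nM) and ADP antibody (1 ug/mL) fluorescence polarization, with ADP calculated from a calibration curve. The 1 h reaction contained 6.25 nM Clk4, 1 uM ATP and 100 uM RS peptide at pH 7.5 with Mg2+.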

Assay [13] deals with Ubiquitin carboxyl-terminal hydrolase 1 (Homo sapiens) (UniProt O94782). The assay can be described thus: Inhibitors of USP1/UAF1: Pilot qHTS (AID 504865). Also: nearly all actives have a fitted effect of over 35% in size. Also: potency is read from the fitted curve at half-maximal effect. The procedure, abridged: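 Deubiquitinase activity followed as kinetic rhodamine fluorescence release from 150 nM Ub-Rho. 1 nM USP1/UAF1 with compound, after 15 min room-temperature preincubation, in HEPES pH 7.8 buffer containing TCEP, EDTA, BSA and Tween-20.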
Chain of Ubiquitin carboxyl-terminal hydrolase 1 (Homo sapiens) (O94782 whole entry, looked up): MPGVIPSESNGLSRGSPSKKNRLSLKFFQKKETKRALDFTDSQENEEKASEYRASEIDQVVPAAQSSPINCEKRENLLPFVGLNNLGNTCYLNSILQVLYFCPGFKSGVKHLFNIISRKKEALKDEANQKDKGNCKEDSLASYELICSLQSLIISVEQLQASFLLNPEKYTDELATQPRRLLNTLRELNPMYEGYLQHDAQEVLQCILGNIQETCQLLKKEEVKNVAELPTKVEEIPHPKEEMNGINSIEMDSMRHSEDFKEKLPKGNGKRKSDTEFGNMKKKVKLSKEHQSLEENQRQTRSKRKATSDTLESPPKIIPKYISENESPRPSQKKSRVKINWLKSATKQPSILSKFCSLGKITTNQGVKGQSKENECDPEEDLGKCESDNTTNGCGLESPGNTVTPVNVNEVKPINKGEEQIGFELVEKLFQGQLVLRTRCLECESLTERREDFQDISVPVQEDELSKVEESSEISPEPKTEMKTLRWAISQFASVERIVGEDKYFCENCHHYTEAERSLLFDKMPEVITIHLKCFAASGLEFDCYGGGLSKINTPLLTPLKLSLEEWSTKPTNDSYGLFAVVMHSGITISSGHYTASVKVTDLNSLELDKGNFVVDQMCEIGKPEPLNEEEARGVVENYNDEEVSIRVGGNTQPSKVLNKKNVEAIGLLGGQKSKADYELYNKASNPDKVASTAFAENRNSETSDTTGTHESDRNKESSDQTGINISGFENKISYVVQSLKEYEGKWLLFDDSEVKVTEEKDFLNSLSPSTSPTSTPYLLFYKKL

The nature of assay [14]: Primary qHTS for small molecule stabilizers of the endoplasmic reticulum resident proteome: Secreted ER Calcium Modulated Protein (SERCaMP) assay (AID 1508630). Also: % is scaled to controls: 0 for no effect and ±100 for the full control effect. The procedure, abridged:
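GLuc-SERCaMP-expressing SH-SY5Y cells, pretreated 16 h with compound, are challenged with thapsigargin to empty ER calcium stores; after 4 h, coelenterazine is added directly to the medium and luminescence is imaged.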

The nature of assay [15]: NFAT Signaling Pathway (AID 444; active = well fitted curve in either direction with a large enough effect, not every such curve was filed as active;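 also: carbachol stimulus at about its EC50 of 1 µM final; % is scaled to controls: 0 for no effect and ±100 for the full control effect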). Particulars: Jurkat NFAT-bla M1, carbachol, beta-lactamase ratio, 5 h; at 7.69 µM (top of the series) unless noted. The procedure, abridged:
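Jurkat cells carrying an NFAT-driven β-lactamase reporter and co-transfected muscarinic M1 receptor were treated with compound plus carbachol (1 uM final, an EC50 level) for 5 h at 37 °C. CCF4 loading followed for 1 h at RT; 460/530 nm ratio gave %activity.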

Assay [16] addresses 3',5'-cyclic-AMP phosphodiesterase 4B (Homo sapiens) (UniProt Q07343). The assay can be described thus: qHTS Assay for Inhibitors of PDE-IV (AID 607; active = well fitted activation curve with a large enough effect in the main read-out, with a control signal flat, not every such curve was filed as active; also: % of control where 0% means no effect). The procedure, abridged: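 ACTOne HEK293 cells carry a modified cAMP-gated CNG channel and express endogenous PDE4; plated 1000 cells/well, compounds up to 22.9 uM final. Membrane-potential dye fluorescence (ex 535/em 590) was read; parental cells received 10 uM forskolin + 100 uM RO 20-1724.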

The nature of assay [17]: Stat Signaling Pathway (AID 446; active = well fitted curve in either direction with a large enough effect, not every such curve was filed as active;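 also: ME-180 cervical cancer cells given 40 pM IL-6 alongside compound; SIE-controlled beta-lactamase reporter measured as 460/530 nm FRET emission ratio; % is scaled to controls: 0 for no effect and ±100 for the full control effect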). Particulars: ME-180 (cervical carcinoma) SIE beta-lactamase reporter, IL-6 stimulated, 5 h; at 7.69 µM (top of the series) unless noted. The procedure, abridged:
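ME-180 SIE-bla cells; overnight plating; cpd + IL-6 40 pM, 5 h, 37 C; LiveBLAzer 2.5 h RT; 460/530 nm emission ratio. Normalized to 300 pM IL-6 and 125 nM JAK inhibitor controls.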

The target in assay [18] is Cytochrome P450 3A4 (Homo sapiens) (UniProt P08684). The assay can be described thus: qHTS Assay for Activators of Cytochrome P450 3A4 (AID 885). Also: nearly all actives have a fitted effect of over 65% in size. The procedure, abridged: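 20nM CYP3A4 + 25uM Luciferin-PPXE (=KM), 200mM KPO4; cpd 10 min RT; NADPH regen, 60 min RT; stop w/ detection buffer, 20 min; luminescence. Normalized to 57 uM ketoconazole.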
The target of assay [19] is Cytochrome P450 2C19 (Homo sapiens) (UniProt P33261). The experiment in a line: qHTS Assay for Inhibitors and Substrates of Cytochrome P450 2C19 (AID 899). Also: potency is read from the fitted curve at half-maximal effect; nearly all actives have a fitted effect of over 60% in size. Put shortly: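 Human CYP2C19 (5nM) with Luciferin-H EGE at 10uM (its KM) in 50mM KPO4 was preincubated with compound for 10 min at 37C. NADPH regeneration started a 60 min 37C reaction. Luciferin was read by luminescence, normalized to 57uM ketoconazole.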
Chain of Cytochrome P450 2C19 (Homo sapiens) (P33261 whole entry, looked up): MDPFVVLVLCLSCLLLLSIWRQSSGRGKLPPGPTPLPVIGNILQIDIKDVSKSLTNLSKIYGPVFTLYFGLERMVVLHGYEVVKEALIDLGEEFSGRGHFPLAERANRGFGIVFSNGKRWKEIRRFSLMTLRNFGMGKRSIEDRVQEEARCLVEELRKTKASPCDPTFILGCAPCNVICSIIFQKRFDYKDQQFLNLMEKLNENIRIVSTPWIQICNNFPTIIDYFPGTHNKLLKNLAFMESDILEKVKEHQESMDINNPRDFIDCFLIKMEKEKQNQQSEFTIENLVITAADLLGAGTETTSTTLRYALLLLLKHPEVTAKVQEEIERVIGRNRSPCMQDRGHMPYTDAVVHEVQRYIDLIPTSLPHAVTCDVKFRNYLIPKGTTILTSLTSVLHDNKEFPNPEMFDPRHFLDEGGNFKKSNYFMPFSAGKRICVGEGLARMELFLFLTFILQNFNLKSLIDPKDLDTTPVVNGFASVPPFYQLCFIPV

Where [20] appears, read: measured here: cell count channel max response.
The mark [21] stands for this setting: measured here: lipid channel max response.

Results filed as inconclusive are left out. The source made the active and inactive calls. Unless noted, calls follow the shape of the dose curve; as a rule, active = well fitted curve in the direction sought with a large enough effect; inconclusive = small, poorly fitted or top-dose-only effect, or another doubt; inactive = no such curve, though single readings can be large; an effect the other way counts as inactive or inconclusive.

Chain of Lysosomal acid glucosylceramidase (Homo sapiens) (P04062 whole entry, looked up): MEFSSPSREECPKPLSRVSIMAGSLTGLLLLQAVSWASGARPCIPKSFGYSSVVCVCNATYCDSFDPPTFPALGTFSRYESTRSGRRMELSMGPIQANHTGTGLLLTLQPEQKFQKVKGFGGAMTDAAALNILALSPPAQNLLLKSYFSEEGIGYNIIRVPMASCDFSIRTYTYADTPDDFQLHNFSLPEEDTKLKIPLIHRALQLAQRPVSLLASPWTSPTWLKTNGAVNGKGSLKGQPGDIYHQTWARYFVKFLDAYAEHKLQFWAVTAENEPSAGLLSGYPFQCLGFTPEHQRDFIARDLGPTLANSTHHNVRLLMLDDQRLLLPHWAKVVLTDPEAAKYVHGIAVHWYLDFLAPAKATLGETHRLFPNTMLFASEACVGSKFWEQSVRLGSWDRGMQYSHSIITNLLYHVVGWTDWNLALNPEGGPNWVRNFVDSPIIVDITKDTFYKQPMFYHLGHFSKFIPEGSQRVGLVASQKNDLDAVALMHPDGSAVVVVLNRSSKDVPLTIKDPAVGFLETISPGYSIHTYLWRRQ
Chain of Glucocorticoid receptor (Homo sapiens) (P04150 whole entry, looked up, the tested form may be a part): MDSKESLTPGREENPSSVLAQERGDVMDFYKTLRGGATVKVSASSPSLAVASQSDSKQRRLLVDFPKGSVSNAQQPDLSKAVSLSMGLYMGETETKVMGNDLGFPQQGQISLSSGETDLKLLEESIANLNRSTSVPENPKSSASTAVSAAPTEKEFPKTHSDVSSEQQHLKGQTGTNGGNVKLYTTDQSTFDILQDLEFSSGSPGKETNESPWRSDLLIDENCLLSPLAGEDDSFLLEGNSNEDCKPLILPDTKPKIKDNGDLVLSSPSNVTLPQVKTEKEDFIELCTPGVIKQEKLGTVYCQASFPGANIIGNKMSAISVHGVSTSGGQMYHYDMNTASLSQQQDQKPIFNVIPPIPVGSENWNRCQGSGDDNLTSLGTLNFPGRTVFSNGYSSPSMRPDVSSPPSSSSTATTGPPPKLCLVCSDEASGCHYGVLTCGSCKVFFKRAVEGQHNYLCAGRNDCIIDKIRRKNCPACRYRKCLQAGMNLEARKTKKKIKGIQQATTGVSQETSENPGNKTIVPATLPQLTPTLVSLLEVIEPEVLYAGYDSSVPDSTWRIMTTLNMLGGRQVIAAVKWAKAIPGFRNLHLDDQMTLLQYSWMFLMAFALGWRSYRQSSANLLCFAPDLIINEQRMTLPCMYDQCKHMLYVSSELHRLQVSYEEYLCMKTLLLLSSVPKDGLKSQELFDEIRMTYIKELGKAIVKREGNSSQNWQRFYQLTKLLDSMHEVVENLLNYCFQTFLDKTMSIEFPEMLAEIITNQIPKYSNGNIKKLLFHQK
Chain of Dual specificity protein kinase CLK4 (Homo sapiens) (Q9HAZ1 whole entry, looked up): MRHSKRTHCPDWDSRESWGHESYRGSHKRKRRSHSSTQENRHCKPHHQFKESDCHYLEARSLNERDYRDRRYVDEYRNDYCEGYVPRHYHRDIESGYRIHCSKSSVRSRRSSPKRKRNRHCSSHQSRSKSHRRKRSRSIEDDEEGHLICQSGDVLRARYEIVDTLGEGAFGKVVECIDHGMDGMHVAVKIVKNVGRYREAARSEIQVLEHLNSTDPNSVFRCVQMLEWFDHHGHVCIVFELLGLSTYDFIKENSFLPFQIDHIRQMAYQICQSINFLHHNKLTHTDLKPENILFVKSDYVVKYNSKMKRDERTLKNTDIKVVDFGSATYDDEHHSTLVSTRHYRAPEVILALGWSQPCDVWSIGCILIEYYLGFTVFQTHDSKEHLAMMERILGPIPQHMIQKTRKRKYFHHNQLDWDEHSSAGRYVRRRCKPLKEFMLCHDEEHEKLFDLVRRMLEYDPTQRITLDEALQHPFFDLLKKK
Chain of 3',5'-cyclic-AMP phosphodiesterase 4B (Homo sapiens) (Q07343 whole entry, looked up): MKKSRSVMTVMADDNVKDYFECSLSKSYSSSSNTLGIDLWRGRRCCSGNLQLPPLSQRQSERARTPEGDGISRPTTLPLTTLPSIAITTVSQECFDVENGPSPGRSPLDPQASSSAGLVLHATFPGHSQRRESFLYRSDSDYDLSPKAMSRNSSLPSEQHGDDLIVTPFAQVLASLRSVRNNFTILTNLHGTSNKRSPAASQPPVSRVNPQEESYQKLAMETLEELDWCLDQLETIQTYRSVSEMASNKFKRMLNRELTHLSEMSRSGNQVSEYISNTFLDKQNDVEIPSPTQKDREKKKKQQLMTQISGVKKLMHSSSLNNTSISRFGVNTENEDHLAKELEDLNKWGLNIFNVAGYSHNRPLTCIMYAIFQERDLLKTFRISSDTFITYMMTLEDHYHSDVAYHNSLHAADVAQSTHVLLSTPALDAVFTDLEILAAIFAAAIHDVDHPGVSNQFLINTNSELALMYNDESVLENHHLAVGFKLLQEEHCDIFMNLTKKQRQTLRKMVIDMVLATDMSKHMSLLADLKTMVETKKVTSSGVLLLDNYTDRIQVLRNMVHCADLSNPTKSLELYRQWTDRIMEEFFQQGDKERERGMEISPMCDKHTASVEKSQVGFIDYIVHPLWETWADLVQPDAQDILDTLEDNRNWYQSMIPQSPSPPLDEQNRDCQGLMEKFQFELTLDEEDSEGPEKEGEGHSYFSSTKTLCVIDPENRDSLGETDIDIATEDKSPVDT
Chain of Cytochrome P450 1A2 (Homo sapiens) (P05177 whole entry, looked up): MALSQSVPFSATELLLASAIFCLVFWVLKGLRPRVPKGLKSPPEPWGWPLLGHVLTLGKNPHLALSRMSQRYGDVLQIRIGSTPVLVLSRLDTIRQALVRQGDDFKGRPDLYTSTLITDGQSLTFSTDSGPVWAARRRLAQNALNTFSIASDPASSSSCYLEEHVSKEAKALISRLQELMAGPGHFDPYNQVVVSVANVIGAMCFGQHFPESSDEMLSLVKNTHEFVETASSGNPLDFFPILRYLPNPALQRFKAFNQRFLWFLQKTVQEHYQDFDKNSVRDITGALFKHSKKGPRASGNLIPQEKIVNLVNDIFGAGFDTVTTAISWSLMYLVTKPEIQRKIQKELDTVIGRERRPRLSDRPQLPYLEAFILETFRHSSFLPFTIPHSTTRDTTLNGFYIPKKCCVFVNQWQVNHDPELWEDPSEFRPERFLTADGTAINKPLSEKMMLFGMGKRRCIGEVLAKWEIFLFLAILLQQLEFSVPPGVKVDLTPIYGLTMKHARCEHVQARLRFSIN

Turning to `CN(C)c1ncc2nc(-c3ccc(F)cc3)c(=O)n(Cc3ccc(F)cc3)c2n1`, the Potency in assay [1] was > 11.4 µM (inactive); in assay [3] it was > 9.22 µM (inactive); in [4], > 46 µM (inactive); in assay [8] it was 3.16 µM (active). The Potency entry in assay [2], in assay [6], in assay [7], in assay [10], in assay [11] and in assay [12] was “inactive” in each case. Also, the Potency result in [13] and in [14] was “inactive” throughout. Further, the compound was called inactive in assay [5]. In addition, the activity change, negative = inhibition in [9] is 5.32% (inactive). The max response in assay [9] (setting [20]) turned out to be 19.6%; in assay [9] (setting [21]), 25.7%.
In the case of `COc1ccc(-n2c(=O)c(-c3ccc(F)cc3)nc3cnc(N4CCOCC4)nc32)cc1`, the Potency in [1] was > 11.4 µM (inactive); in assay [3] it was > 9.22 µM (inactive); in assay [4], > 46 µM (inactive); in assay [8] it was 3.16 µM (active). For the same compound, the activity change, negative = inhibition in assay [15] is 12.6% (inactive); in [9], 4.12% (inactive). The compound was classed as inactive in [5]. Moreover, the Potency entry in [16], in assay [10], in assay [11], in assay [12], in assay [13] and in assay [14] was “inactive” in each case. Further, the max response in [9] (setting [20]) turned out to be 3.3%; in [9] (setting [21]), 4.35%.
Consider `FC(F)(F)c1ccccc1-c1nc(NCc2cccs2)c2ccccc2n1`, for which the Potency in [1] was > 11.4 µM (inactive); in [3], > 46 µM (inactive); in [7], 3.98 µM (active); in assay [19], 7.94 µM (active); in [13] it was 7.94 µM (active). Also, the activity change, negative = inhibition in [15] is -18.2% (inactive); in assay [9] it was 2.3% (inactive). In addition, the activity, negative = inhibition in assay [17] is -11.7% (inactive). For the same compound, the result in assay [5] was inactive. In addition, the Potency entry in assay [18], in assay [10], in assay [11], in assay [12] and in assay [14] was “inactive” each time. Besides, the max response in assay [9] (setting [20]) amounted to 10.4%; in assay [9] (setting [21]) it was 10.9%.
`COc1cccc(Cn2c(=O)c(-c3cccc(C#N)c3)nc3cnc(N4CCN(C)CC4)nc32)c1`: the Potency in assay [1] is > 11.4 µM (inactive); in [3], > 9.22 µM (inactive); in assay [4], > 46 µM (inactive); in assay [8] it was 3.16 µM (active). For the same compound, the Potency result in [2], in assay [16], in assay [18], in [10], in [11] and in assay [12] was “inactive” throughout. In addition, the Potency entry in assay [13] and in [14] was “inactive” each time. Also, the compound was called inactive in assay [5]. For the same compound, the activity change, negative = inhibition in assay [9] was 2.54% (inactive). The max response was 21.5% in assay [9] (setting [20]) and 24.1% in assay [9] (setting [21]).
On to `COc1ccc(-c2nc3cnc(Oc4ccccc4)nc3n(CCC#N)c2=O)cc1`, for which the Potency in assay [1] is > 11.4 µM (inactive); in [3] it was > 9.22 µM (inactive); in assay [4], > 46 µM (inactive). Also, the activity change, negative = inhibition in [15] is -15.1% (inactive); in assay [9], 1.13% (inactive). The activity, negative = inhibition in [17] is -20% (inactive). The call in assay [5] was inactive. The Potency entry in assay [16], in [10], in [11], in assay [12], in assay [13] and in assay [14] was “inactive” in each case. In addition, the max response was -12.9% in [9] (setting [20]) and -14% in assay [9] (setting [21]).
On to `O=c1c(-c2ccc(F)cc2)nc2cnc(N3CCNCC3)nc2n1C1CC1`, for which the Potency is > 11.4 µM (inactive) in [1]; 2.51 µM (active) in [2]; > 9.22 µM (inactive) in assay [3]; > 46 µM (inactive) in assay [4]; 2.51 µM (active) in assay [8]. In addition, in [5], the compound was classed as inactive. For the same compound, the Potency result in assay [16], in [18], in [10], in assay [11], in assay [12] and in assay [13] was “inactive” in each case. Further, in assay [14], the Potency entry was “inactive”. For the same compound, the activity change, negative = inhibition in assay [9] is 2.85% (inactive). Further, the max response in assay [9] (setting [20]) stood at 26.5%; in assay [9] (setting [21]), 28.4%.
